FAK blocker: inhibitors of human focal adhesion kinase; biochemical FAK kinase activity assay; inhibition, %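 (tested at 7 µM)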; 0.84% of 97,000 active; in the data active means inhibition above about 19%
DAT uptake mod: modulates human dopamine transporter uptake under cocaine | LLC-PK1 hDAT cells, [14C]-dopamine uptake with cocaine IC80; actives deviate in either direction | B-score at 10 µM | 1.3% of 110,000 active | AID 449768;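 active means Z score or B-score, a plate-position-corrected score, falls beyond the plate's 99.7% confidence bounds, in either direction; inactive means both scores lie inside the 99.7% bounds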
CD11b adhes inh: CD11b/CD18-fibrinogen binding inhibition; P05107+P11215; K562 CD11b/CD18 adhesion to fibrinogen, ATPlite luminescence; Mn2+ added to activate the integrin; inhibition, % at 10 µM; 0.54% of 93,000 active;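 active means primary inhibition of 50% or more at 10 µM, then 40% or more on retest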
Target sequence (P05107 whole entry, looked up, other chains not shown): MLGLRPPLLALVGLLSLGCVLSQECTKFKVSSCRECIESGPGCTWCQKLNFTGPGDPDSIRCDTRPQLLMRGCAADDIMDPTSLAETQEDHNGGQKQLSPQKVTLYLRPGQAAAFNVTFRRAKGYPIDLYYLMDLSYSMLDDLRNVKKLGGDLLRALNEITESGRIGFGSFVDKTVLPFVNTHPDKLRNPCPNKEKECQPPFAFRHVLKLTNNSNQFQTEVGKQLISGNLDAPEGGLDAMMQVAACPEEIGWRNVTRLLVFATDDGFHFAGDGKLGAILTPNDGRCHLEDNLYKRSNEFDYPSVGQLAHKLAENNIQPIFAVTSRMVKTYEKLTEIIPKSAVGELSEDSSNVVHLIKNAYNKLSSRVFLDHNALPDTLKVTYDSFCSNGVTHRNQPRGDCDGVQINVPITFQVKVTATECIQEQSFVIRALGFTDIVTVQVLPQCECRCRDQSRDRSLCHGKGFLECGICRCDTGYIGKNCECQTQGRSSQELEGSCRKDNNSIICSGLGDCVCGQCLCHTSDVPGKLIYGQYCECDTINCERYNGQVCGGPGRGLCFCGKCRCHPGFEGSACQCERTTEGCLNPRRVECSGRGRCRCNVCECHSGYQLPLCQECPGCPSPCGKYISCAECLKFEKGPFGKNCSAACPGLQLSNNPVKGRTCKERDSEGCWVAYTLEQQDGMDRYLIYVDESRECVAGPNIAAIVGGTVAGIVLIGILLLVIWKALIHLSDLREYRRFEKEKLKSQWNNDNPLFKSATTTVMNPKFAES
D1 mod: allosteric modulators of human D1 dopamine receptor; HEK293 D1, CRE-luciferase, dopamine EC30 potentiation; actives deviate in either direction; B-score at 10 µM; 5.9% of 58,000 active; AID 641;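 active means luminescence count or its row- and column-corrected plate score outside the 99.7% band of the plate's sample wells, on either side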
Pyk2 oligo antag: antagonists of human Pyk2 oligomerization | Q14289 | Q293 cells, Pyk2 FERM NanoBiT luminescence; hits give low values | z-score (the deposit names both 25 µM and 10 µM) | 0.83% of 99,000 active;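 active means Z-score of -3 or lower, scaled per plate to the spread of control and sample wells; inactive means z-score above -3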;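 further: negative z-score means lost luminescence so less FERM oligomerization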
CD11b adhes enh: increases human CD11b/CD18 adhesion to fibrinogen. P05107+P11215. K562 CD11b/CD18 adhesion to fibrinogen, ATPlite luminescence. activation, % at 10 µM. 0.07% of 93,000 active;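 active means 10 µM primary screen giving 50% or more activity, confirmed by 40% or more on retest at that dose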
Hits are given with their value. This is one part of a sample in which hits are shown more often than they occur.

Screening CN(C)c1nc(N)nc(-c2cccnc2)n1 returned DAT uptake mod inactive, CD11b adhes inh inactive, D1 mod 4.61, Pyk2 oligo antag inactive and CD11b adhes enh inactive.
`O=C(NCC1CCCO1)c1csc2c1CCCCC2` (configuration not stated) gave FAK blocker inactive, DAT uptake mod inactive, CD11b adhes inh inactive, D1 mod -3.3, Pyk2 oligo antag inactive and CD11b adhes enh inactive.
Screening CC1CCC(C(C)C)C(OC(=O)Cn2c(-c3ccc(F)cc3)[n+](C)c3ccccc32)C1 (configuration not stated) returned CD11b adhes inh 64 and CD11b adhes enh inactive.
Screening Cc1nn(Cc2ccc(C(=O)N3c4ccc(F)cc4CCC3C)o2)c(C)c1Br (configuration not stated) returned FAK blocker inactive, DAT uptake mod 3.33, CD11b adhes inh inactive, D1 mod inactive, Pyk2 oligo antag inactive and CD11b adhes enh inactive.
`CCCCCN=C(N)N/N=C/c1c[nH]c2ccc(OC)cc12` gave DAT uptake mod 3.69.
Screening CC(C)Oc1ccc(C(=O)N(Cc2ccco2)C2CCS(=O)(=O)C2)cc1 (configuration not stated) returned FAK blocker inactive, DAT uptake mod inactive, CD11b adhes inh inactive, D1 mod inactive, Pyk2 oligo antag inactive and CD11b adhes enh inactive.
O=C(NCC1CCCO1)C1CCCN1C(=O)NC1CCCCC1 (configuration not stated) was read as FAK blocker inactive, DAT uptake mod inactive, CD11b adhes inh inactive, D1 mod inactive, Pyk2 oligo antag inactive and CD11b adhes enh inactive.
COc1ccc(Cn2cc(F)c(=O)n(CCC(C)C)c2=O)cc1[N+](=O)[O-] was read as FAK blocker inactive, DAT uptake mod inactive, CD11b adhes inh inactive, Pyk2 oligo antag inactive and CD11b adhes enh inactive.
`Clc1ccc(-c2nc(-c3ccccn3)no2)cc1Cl` gave FAK blocker inactive, DAT uptake mod inactive, CD11b adhes inh inactive, D1 mod -5.55, Pyk2 oligo antag inactive and CD11b adhes enh inactive.
For O=C(c1cc(Cl)c(=O)n(Cc2ccc(Cl)cc2)c1)N1CCOCC1 the results were FAK blocker inactive, DAT uptake mod inactive and Pyk2 oligo antag inactive.
COc1cc(OC)cc(C(C(=O)NC2CCCCC2)N(C(=O)c2ccno2)c2ccccc2)c1 (configuration not stated) was read as FAK blocker inactive, DAT uptake mod inactive and Pyk2 oligo antag -3.64.
`CCC(=O)N1CC2(CC(c3cccc(NC(=O)COc4ccc(Cl)cc4)c3)=NO2)C[C@@H]1C(N)=O` (some centres not stated) gave DAT uptake mod inactive.
`Cc1ccc2oc3nc(C)c(C(=O)Nc4cccc(C(F)(F)F)c4)cc3c(=O)c2c1` gave FAK blocker inactive, DAT uptake mod inactive and Pyk2 oligo antag inactive.
`CCCCCC(=O)N1CC2(CC(c3cccc(NC(=O)COc4ccc(Cl)cc4)c3)=NO2)C[C@@H]1C(N)=O` (some centres not stated) gave DAT uptake mod 3.1.
CC(NS(=O)(=O)c1ccc(CCC(=O)NCc2cccnc2)cc1)c1ccccc1 (configuration not stated) was read as FAK blocker inactive, DAT uptake mod inactive, CD11b adhes inh inactive, Pyk2 oligo antag inactive and CD11b adhes enh inactive.
Screening Clc1ccc(-c2ccc(-c3nn4c(-c5ccco5)nnc4s3)o2)cc1 returned FAK blocker inactive, DAT uptake mod inactive, D1 mod inactive and Pyk2 oligo antag inactive.
`CCOC(=O)/C(=N\Nc1cc(Cl)ccc1Cl)N1CCN(CC)CC1` gave CD11b adhes inh inactive and CD11b adhes enh inactive.
Screening C=C(C)COc1ccc(-c2[nH]ncc2Oc2cccc(OC)c2)c(O)c1 returned FAK blocker inactive, DAT uptake mod inactive, CD11b adhes inh inactive, D1 mod inactive, Pyk2 oligo antag -3.6 and CD11b adhes enh inactive.
`O=C1CCCC2=C1C(c1cccs1)n1nc(SCc3ccccc3F)nc1N2` (configuration not stated) gave FAK blocker inactive, DAT uptake mod 2.76, D1 mod inactive and Pyk2 oligo antag inactive.
CCCCN(C)CCCNC(=O)c1cccc(N2CCCC2=O)c1 was read as FAK blocker inactive, DAT uptake mod inactive, CD11b adhes inh inactive, D1 mod -5.76, Pyk2 oligo antag inactive and CD11b adhes enh inactive.
CC(Oc1ccc(Cl)cc1Cl)C(=O)Nc1ccncc1 (configuration not stated) was read as FAK blocker inactive, DAT uptake mod inactive, CD11b adhes inh 57.1, D1 mod inactive, Pyk2 oligo antag inactive and CD11b adhes enh inactive.
`CCOC(=O)C1CCN(C(=O)c2oc3ccc(S(=O)(=O)N4CC(C)CC(C)C4)cc3c2C)CC1` (configuration not stated) gave FAK blocker inactive, DAT uptake mod inactive, CD11b adhes inh inactive, Pyk2 oligo antag inactive and CD11b adhes enh inactive.
Screening O=C(NCc1cccs1)C1CC(=O)N(c2ccccc2)C1 (configuration not stated) returned FAK blocker inactive, DAT uptake mod inactive, CD11b adhes inh inactive, D1 mod inactive, Pyk2 oligo antag inactive and CD11b adhes enh inactive.
Screening CC(C)c1ccc(-c2nc(N3CCCC3)nc3n[nH]c(N)c23)cc1 returned DAT uptake mod inactive, CD11b adhes inh inactive, D1 mod inactive, Pyk2 oligo antag inactive and CD11b adhes enh inactive.
`Nc1cc(=O)nc(SCC(=O)NCc2ccccc2)n1CCc1ccccc1` gave FAK blocker inactive, DAT uptake mod -5.07, CD11b adhes inh inactive, Pyk2 oligo antag inactive and CD11b adhes enh inactive.
`Cc1ccc(-c2nc(NC(=O)CSc3nnc4scc(-c5ccccc5)n34)ns2)cc1` gave DAT uptake mod 2.6 and D1 mod inactive.
For O=C(Nc1ccccc1C(=O)N1CCN(c2ccccc2)CC1)c1ccco1 the results were FAK blocker inactive, DAT uptake mod inactive, CD11b adhes inh inactive, D1 mod inactive, Pyk2 oligo antag inactive and CD11b adhes enh inactive.
`Cc1ccc(-c2cc(-c3ccccc3)c(C#N)c(N)n2)o1` gave FAK blocker inactive, DAT uptake mod inactive, CD11b adhes inh inactive, D1 mod inactive, Pyk2 oligo antag inactive and CD11b adhes enh inactive.
For COc1ccc(C(=O)NNC(=S)NC(=O)c2cc(-c3ccccc3)nc3ccccc23)cc1 the results were FAK blocker inactive and Pyk2 oligo antag inactive.
Screening N#C/C(=N\Nc1cccc(Cl)c1)C(=O)c1ccccc1 returned FAK blocker inactive, DAT uptake mod inactive, CD11b adhes inh 98, Pyk2 oligo antag inactive and CD11b adhes enh inactive.
Screening COC(=O)c1ccc(CSc2nc3ccccc3c(=O)n2-c2ccccc2)o1 returned FAK blocker inactive, DAT uptake mod inactive, CD11b adhes inh inactive, Pyk2 oligo antag inactive and CD11b adhes enh inactive.
For COc1cccc(C(=O)/C=C/Nc2cccc(O)c2)c1 the results were FAK blocker inactive, DAT uptake mod inactive, CD11b adhes inh 90.7, Pyk2 oligo antag inactive and CD11b adhes enh inactive.
For Cc1ccccc1N(CC(=O)N/N=C/c1cc(C)n(-c2ccccc2C)c1C)S(C)(=O)=O the results were FAK blocker inactive, DAT uptake mod -2.69, CD11b adhes inh inactive, Pyk2 oligo antag inactive and CD11b adhes enh inactive.
`CCCC(=O)C1=C(O)C(C(=O)OC)C(C)(C)CC1=N` (configuration not stated) gave FAK blocker inactive, DAT uptake mod -3.17, CD11b adhes inh inactive, D1 mod inactive, Pyk2 oligo antag inactive and CD11b adhes enh inactive.
For Nc1nc(CN2CCN(c3cccc(Cl)c3)CC2)nc(N2CCCc3ccccc32)n1 the results were FAK blocker inactive, DAT uptake mod inactive, CD11b adhes inh inactive, D1 mod inactive, Pyk2 oligo antag inactive and CD11b adhes enh inactive.
